Screens: PubChem, National Center for Advancing Translational Sciences (NCATS)
MARV entry inh: blocks Marburg virus binding to or entry into cells; AID 540276; Marburg virus pseudotyped entry inhibition, cell reporter; Potency, µM (top dose mostly 37.8 µM), for inactives: top-dose activity change, negative = inhibition, actives largely listed as inhibitors; 300,000 compounds, 1.8% hits; calls by dose curve; tested in HEK293 cells; further: potency means the concentration at half of the fitted maximal effect
VACV Venus inh: vaccinia inhibition (Venus reporter). Vaccinia virus Venus reporter expression, fluorescence. Potency, µM (highest dose often 36.5 µM), inactives show top-dose activity change, negative = inhibition, most hits filed as inhibitors. 330,000 compounds, 0.46% hits; calls by dose curve; tested in A549 cells; further: potency means the concentration at half of the fitted maximal effect; nearly all actives have a fitted effect of over 30% in size
HCMV inh: blocks human cytomegalovirus replication; HFF cells, HCMV-luciferase reporter, 72 h; hits give low values; activity change, negative = inhibition, % at 57.5 µM; 410,000 compounds, 4.5% hits; AID 1259415; in the data active means activity change below about -60%; inconclusive means no clear call, values can overlap the other calls; inactive means above about -39%
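Two-dose cell screen: HFF monolayers treated with compounds and infected with luciferase-expressing HCMV at 1 PFU/cell, 72 h at 37C, then lysed for luciferase measurement.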
FMDV inh: foot and mouth disease virus antiviral activity | FMDV antiviral cell-based qHTS | Potency, µM (top dose mostly 57.9 µM), without a hit: top-dose activity change, negative = inhibition, usual class: inhibitors | 410,000 compounds, 1.2% hits | AID 1159524; calls by dose curve; tested in HEK293T cells; further: read-out not given here; potency means the concentration at half of the fitted maximal effect; nearly all actives have a fitted effect of over 45% in size
Vaccinia mCherry: inhibitors of vaccinia virus infection (mCherry reporter signal) | Vaccinia virus mCherry reporter infection, fluorescence | Potency, µM (titrated, usually from 36.5 µM), for inactives: at the highest dose activity change, negative = inhibition, usual class: inhibitors | 310,000 compounds, 0.63% hits; calls by dose curve; tested in A549 cells; further: potency means the concentration at half of the fitted maximal effect; nearly all actives have a fitted effect of over 35% in size
LASV entry inh: inhibitors of Lassa virus binding or cell entry; Lassa virus pseudotype entry inhibition, cell reporter; Potency, µM (highest dose often 37.9 µM), without a hit: at the top dose activity change, negative = inhibition, most hits filed as inhibitors; 300,000 compounds, 1.2% hits; AID 540256; calls by dose curve; tested in HEK293 cells; further: potency means the concentration at half of the fitted maximal effect; nearly all actives have a fitted effect of over 50% in size
An asterisk follows results filed as active; i = inactive; ? = inconclusive; · = no result given; + = active, no number; [ ] = remark or other dose. An excerpt weighted towards active compounds, which were near 6.5% of everything screened. On the % scale 0 is the no-effect control and ±100 the full control effect.

SMILES	MARV entry inh	VACV Venus inh	HCMV inh	FMDV inh	Vaccinia mCherry	LASV entry inh
O=[N+]([O-])c1cc(-n2cnnn2)ccc1N1CCC(Cc2ccccc2)CC1	?	·	-103.2*	?	·	-26.0%
COc1ccc(C)cc1Nc1n[n+](-c2ccccc2)c(-c2ccc(OC)c(OC)c2OC)s1	·	-9.5%	?	?	?	·
COc1ccc(CN(C)CC(=O)Nc2ccc(N3CCOCC3)cc2)cc1OC	?	-6.4%	0.0	-17.8%	-17.8%	0.8%
O=c1[nH]c(=O)n(-c2cccc3ccccc23)c(O)c1C=NCc1ccc2c(c1)OCO2	20.8%	·	-108.3*	?	·	15.3%
O=C1/C(=C\c2ccco2)SC(=S)N1C1CCS(=O)(=O)C1 (stereo unspecified)	?	3.5%	-73.5*	0.0%	?	-5.9%
O=C(CCOc1ccccc1)N(Cc1cccnc1)c1nc2c(F)cc(F)cc2s1	·	-3.0%[7.34 µM]	33.6	-16.5%	-9.8%[7.34 µM]	-7.7%[46.1 µM]
CCNc1ncc2nc(-c3ccc(F)cc3)c(=O)n(Cc3ccc(F)cc3)c2n1	·	·	·	-9.3%	·	·
O=C(c1ccc2c(=O)n(CCc3ccccc3)c(=O)[nH]c2c1)N1CCN(c2ccc(Cl)cc2)CC1	?	-29.8%	-30.0	15.8µM*	-28.1%	?
CNc1ccc(Br)cc(C(=O)/C=C/c2cc(OC)ccc2OC)c1=O	?	·	-101.9*	20µM*	·	?
C[n+]1c(/C=C/c2ccc3c(c2)OCO3)ccc2ccccc21	?	-14.4%	-65.5*	-19.5%	i	-0.2%[46.1 µM]
O=C(NC1CC1)C1=C[C@H](C2CCCCC2)C[C@H](OCCCCO)O1	·	-15.4%	-63.9*	3.7%	i	·
Cc1ccc(C(=O)Nc2cccc3[nH]c(C(F)(F)F)nc23)cc1	?	?	-95.8*	-23.0%	?	?
COc1ccc(-c2c(C)oc3ccc(C)cc23)cc1	-20.3%	·	-39.8	-7.8%	·	0.3%
Cc1ccc(NS(=O)(=O)c2cccc3cccnc23)c(Br)c1	-9.2%[46.1 µM]	-8.8%	-82.3*	8.0%	i	3.1%[46.1 µM]
CC(C)(C)C(=O)Nc1cccc(-c2nc3ccccc3[nH]2)c1	-8.9%	-20.3%	-15.3	-12.4%	·	0.4%
Cc1ccc(CN2CCN(CC(=O)Nc3ccc(C)c(C)c3)S2(=O)=O)cc1	·	-12.4%	+	-1.9%	-8.2%	1.4%[46.1 µM]
COc1ccc(CNC(=O)c2cc3oc4ccccc4c3n2C)cc1OC	5.01µM*	1.9%	?	0.0%	-6.3%	·
Cc1ccc(-n2c3c(cc(-c4nc(-c5ccc(Cl)cc5)cs4)c2=O)C(=O)CC(C)(C)C3)cc1C	-27.8%[46.1 µM]	-4.1%	3.9	10.4%	-6.6%	-3.9%[46.1 µM]
Cc1ccc(C)c(NC(=O)CSc2nc3c([nH]c4ccccc43)c(=O)n2-c2ccc(F)cc2)c1	·	-17.2%	10.9	?	-19.2%	-18.4%[46.1 µM]
CN1C(=O)C(C2(O)C(=O)Nc3ccccc32)c2ccccc21 (stereo unspecified)	·	·	3.7	·	·	·
CCCCCc1c(-c2cccc(Cl)c2)ncn1CCc1ccccc1OC	·	0.0%	-6.3	-26.8%	0.6%	·
CCOc1ccc(C(=O)NCc2ccc3c(c2)CCN3C(=O)c2ccccc2)cc1	·	-8.2%	-32.1	-24.0%	i	18.1%[46.1 µM]
NC(=O)NC(=O)COC(=O)c1ccc2noc(-c3ccccc3)c2c1	-7.6%[46.1 µM]	-3.9%	54.5	15.9%	i	-1.7%[46.1 µM]
C=CCc1ccc(OCC(O)CN2CCN(c3ccccc3)CC2)c(OC)c1 (stereo unspecified)	·	·	-61.8*	1.4%	·	·
CCCc1cc(=O)oc2cc(C)cc(OCC(=O)Nc3cccnc3)c12	·	·	+	-15.1%	·	·
SMILES	MARV entry inh	VACV Venus inh	HCMV inh	FMDV inh	Vaccinia mCherry	LASV entry inh
Cc1ccc2oc(-c3ccc(NC(=O)COc4ccccc4)cc3O)nc2c1	·	-23.9%	·	·	-26.7%	·
Cc1cccc(C)c1NC(=O)C(=O)NCCCN1CCOCC1	21.7%	2µM*	-23.0	?	6.31µM*	22.3%
CN1CCN(CC(C)(C)NS(=O)(=O)c2ccccc2)CC1	3.9%	-2.3%	-61.3*	-14.2%	-10.5%	2.4%
CCC(C)C(=O)N1CCc2cc(-c3csc(N)n3)ccc21 (stereo unspecified)	?	?	109.0	13.4%	?	-2.8%
O=C(CNC(=O)c1cccs1)N/N=C/c1c(F)cccc1Cl	18.6%	-13.6%	-60.0*	-3.9%	i	12.0%
CCOC(=O)C1CCCN(C(=O)c2cccc(S(=O)(=O)N(C)c3c(C)n(C)n(-c4ccccc4)c3=O)c2)C1 (stereo unspecified)	19.0%	-17.5%	-98.6*	-7.8%	-5.4%	16.9%
COc1ccccc1-c1cc2c(Nc3ccc(N4CCN(C)CC4)cc3)nccc2[nH]1	·	·	19.4	·	·	·
COC(=O)CC=C[C@H](C)[C@@H](NC(=O)C(F)(F)F)c1ccccc1Br	-21.4%[14.2 µM]	·	·	·	·	·
